Screening results: PubChem BioAssay, National Center for Advancing Translational Sciences (NCATS)
MCF10A rerep: inducers of DNA re-replication in MCF 10A breast cells; actives 2.9% (n = 350,000); AID 624296; Potency, µM (titrated, usually from 46.1 µM), inactives show at the highest dose activity, positive = re-replication, most hits filed as activators; MCF 10A DNA re-replication, Hoechst nuclear intensity, 48 h; also: potency is read from the fitted curve at half-maximal effect; % of control where 0% means no effect; nearly all actives have a fitted effect of over 50% in size
SW480 rereplic: DNA re-replication induction in SW480 cells; SW480 DNA re-replication, Hoechst DNA content imaging, 48 h; Potency, µM (highest dose often 46.1 µM), inactives show top-dose re-replication activation, most hits filed as activators; actives 1.8% (n = 340,000); also: potency is read from the fitted curve at half-maximal effect; % of control where 0% means no effect; nearly all actives have a fitted effect of over 55% in size
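First, 250 cells per well were seeded. Next, compound or vehicle (23 nL) was pinned in, plates sat 48 hr at 37 C. Finally Hoechst was added for 40 min before fluorescence scanning.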
KB-3-1 tox: KB-3-1 parental cell cytotoxicity; KB-3-1 viability, CellTiter-Glo ATP luminescence, 72 h; Potency, µM (doses to about 46.1 µM), hits mostly cytotoxic; actives 1.4% (n = 400,000); AID 1347075; also: potency is read from the fitted curve at half-maximal effect; % is scaled to controls: 0 for no effect and ±100 for the full control effect; nearly all actives have a fitted effect of over 60% in size
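Viability of parental KB-3-1 cells, measured by CellTiter-Glo luminescence, followed a 72 h incubation at 37 °C with pinned compounds in phenol-red-free DMEM containing 10% FBS.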
KB-V1 MDR tox: kills drug-selected multidrug resistant KB-V1 cells; actives 3.4% (n = 400,000); KB-V1 MDR cells viability, CellTiter-Glo, 72 h; Potency, µM (doses to about 46.1 µM), actives largely listed as cytotoxic; also: potency is read from the fitted curve at half-maximal effect; % is scaled to controls: 0 for no effect and ±100 for the full control effect; nearly all actives have a fitted effect of over 60% in size
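qHTS viability screen in drug-selected KB-V1 MDR cells: 72 h compound treatment at 37 degrees C, ATP luminescence end point.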
hERG WT inh: KCNH2 (human, wildtype) channel inhibition; Q12809; U2OS, BacMam KCNH2, thallium flux FluxOr; stronger effect = lower value; activity change, % at 1.84 µM; actives 0.37% (n = 340,000); AID 720551;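 active = maximum activity change below -70%; inconclusive = maximum activity change between -70% and -50%; inactive = maximum activity change above -50%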; also: % is scaled to controls: 0 for no effect and ±100 for the full control effect
Target sequence (Q12809 whole entry, looked up): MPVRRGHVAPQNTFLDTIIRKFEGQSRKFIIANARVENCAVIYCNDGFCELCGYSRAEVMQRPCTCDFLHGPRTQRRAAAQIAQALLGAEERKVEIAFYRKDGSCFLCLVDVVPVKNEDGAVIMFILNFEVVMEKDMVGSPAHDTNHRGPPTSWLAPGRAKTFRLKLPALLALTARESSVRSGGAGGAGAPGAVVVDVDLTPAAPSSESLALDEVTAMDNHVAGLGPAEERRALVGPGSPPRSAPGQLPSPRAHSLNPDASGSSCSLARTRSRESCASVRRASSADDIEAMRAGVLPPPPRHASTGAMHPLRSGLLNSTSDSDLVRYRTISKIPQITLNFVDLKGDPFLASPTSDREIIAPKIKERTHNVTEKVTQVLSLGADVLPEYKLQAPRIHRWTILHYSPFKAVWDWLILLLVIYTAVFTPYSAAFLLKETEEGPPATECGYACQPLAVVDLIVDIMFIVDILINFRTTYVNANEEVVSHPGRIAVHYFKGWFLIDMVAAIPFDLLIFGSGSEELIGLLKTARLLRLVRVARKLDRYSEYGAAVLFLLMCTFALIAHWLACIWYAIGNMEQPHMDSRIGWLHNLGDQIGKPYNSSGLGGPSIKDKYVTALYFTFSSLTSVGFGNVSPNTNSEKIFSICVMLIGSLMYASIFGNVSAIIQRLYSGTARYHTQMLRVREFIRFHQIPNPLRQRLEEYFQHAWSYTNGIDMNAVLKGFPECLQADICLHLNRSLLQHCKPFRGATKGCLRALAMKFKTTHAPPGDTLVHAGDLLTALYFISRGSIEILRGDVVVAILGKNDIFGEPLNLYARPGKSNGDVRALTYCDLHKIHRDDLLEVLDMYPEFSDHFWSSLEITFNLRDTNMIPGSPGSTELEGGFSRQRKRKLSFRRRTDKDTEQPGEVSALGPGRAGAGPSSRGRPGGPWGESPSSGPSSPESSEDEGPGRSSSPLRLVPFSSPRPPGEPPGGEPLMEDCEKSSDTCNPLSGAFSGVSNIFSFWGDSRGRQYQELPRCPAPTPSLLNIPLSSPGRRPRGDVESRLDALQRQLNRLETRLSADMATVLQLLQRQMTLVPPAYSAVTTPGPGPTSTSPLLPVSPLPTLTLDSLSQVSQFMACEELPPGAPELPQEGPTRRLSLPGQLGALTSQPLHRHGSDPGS
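U2OS cells transduced with wild-type KCNH2 virus are loaded with FluxOr dye for 45 min, and thallium flux is measured in kinetic reads before and after stimulation buffer. Rate constants are normalized to DMSO controls.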
KCNH2 3.1 inh: KCNH2 3.1 (human) potassium channel inhibition; activity change, % (tested at about 1.8 µM); U2OS KCNH2 3.1, thallium flux FluxOr; stronger effect = lower value; actives 0.95% (n = 340,000);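 active = maximum activity change below -70%; inconclusive = maximum activity change from -70% to -50%; inactive = maximum activity change above -50%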;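 also: thallium influx rate constant from kinetic fluorescence after stimulation buffer; % is scaled to controls: 0 for no effect and ±100 for the full control effect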
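Steps: virus added to U2OS suspension (4 h, RT, dark); medium with 10% FBS added, cells plated, 37 C overnight; FluxOr/Red40 loading buffer 45 min RT; stimulation buffer, 2 min kinetic read; rate constant normalized.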
* marks the source's active call; other numbers are inactive results; i = inactive; ? = inconclusive; nt = no result given; [ ] = another dose, or the depositor's remark. Only some compounds are listed: those with a hit (about 7.6% of all), similar ones and a draw of the others. Unless noted, calls follow the shape of the dose curve; as a rule, active = well fitted curve in the direction sought with a large enough effect; inconclusive = small, poorly fitted or top-dose-only effect, or another doubt; inactive = no such curve, though single readings can be large; an effect the other way counts as inactive or inconclusive.

SMILES	MCF10A rerep	SW480 rereplic	KB-3-1 tox	KB-V1 MDR tox	hERG WT inh	KCNH2 3.1 inh
CC1=C(C#N)C(c2ccccc2)C2=C(N1)c1ccccc1C2=O (stereo unspecified)	1.46µM*	8.2µM*	2.06µM*	3.26µM*	-0.2	2.0
CCOC(=O)N1CCN(S(=O)(=O)c2ccc(C(=O)NNc3nc4cc(C)cc(C)c4s3)cc2)CC1	?	?	4.11µM*	i	10.6	-7.9
COc1ccc(C(C#N)=Cc2ccc(OC)c(OC)c2)cc1	nt	nt	i	i	-3.0	-7.6
COc1cccc(NC(=O)NCCCN2CCN(c3ccc(F)cc3)CC2)c1	-0.3%	4.1%	i	i	-37.9	-82.0*
COc1ccc(/C=N/NC(=O)c2cccnc2)cc1COc1ccc([N+](=O)[O-])c(C)c1	2.06µM*	11.6µM*	6.51µM*	?	-2.2	-21.6
COc1ccccc1OCCOCCOc1ccc(C)cc1[N+](=O)[O-]	18.9%	8.8%	i	13µM*	0.2	18.2
CCc1ccc(-c2nc(CN3CCC(C(=O)N4CCN(c5ccccn5)CC4)CC3)c(C)o2)cc1	?	3.8%	?	i	-26.8	-47.6
CN1C(=O)[C@@](O)(CC(=O)c2ccccc2)c2cc(Br)ccc21	nt	nt	?	i	nt	nt
CN1CCN(C(c2ccc(F)cc2)c2nnnn2Cc2cccs2)CC1 (stereo unspecified)	?	-0.9%[9.22 µM]	i	i	12.8	-31.8
CCOC(=O)c1ccc(NC(=O)Nc2ccc3c4c(cccc24)C(=O)N3CC)cc1	23.1µM*	6.6%	i	i	-4.6	-0.3
CCCc1cc(=O)oc2c(C)c(OCC(=O)Nc3cccnc3)ccc12	0.2%	0.6%	i	i	25.8	-23.9
NC(=O)Cn1c(=O)n(CCc2ccccc2)c(=O)c2c3c(sc21)CCCC3	-5.6%	?	i	4.11µM*	-37.7	8.5
CCN(CC1CCCN(CCc2cccc(F)c2)C1)C(=O)c1cc(C)oc1C (stereo unspecified)	16.2%	2.3%	i	i	41.1	-29.2
O=[N+]([O-])c1cc(CN2CCCC2)ccc1Sc1ccc(Cl)cc1	10.3µM*	6.4%	?	?	25.5	-92.1*
N#C/C(=C\Nc1ccccc1O)c1nc2ccccc2o1	?	-0.6%	i	20.6µM*	-6.3	2.3
CCN(CC)c1nc(SCCOC(=O)Nc2ccccc2)nc(N(CC)CC)n1	9.2µM*	2.7%	i	20.6µM*	6.6	-24.4
Cc1nn(Cc2ccccc2Cl)c(C)c1C(=O)NCCN1C(=O)S/C(=C\c2ccccc2)C1=O	16.4µM*	-6.8%	i	?	4.6	-3.3
C[C@@H]1C[C@H]2[C@H]3C[C@@H](F)C4=CC(=O)C=C[C@]4(C)[C@@]3(Cl)[C@@H](O)C[C@@]2(C)[C@@H]1C(=O)COC(=O)C(C)(C)C	7.2%	-0.9%	nt	nt	nt	nt
COc1ccc2nc(NCCNC(=S)NCCCN3CCOCC3)c(C#N)cc2c1	9.0%	?	i	i	-13.0	-11.5
O=C1NCCN(Cc2ccoc2)C1CC(=O)N(CCO)Cc1ccccc1 (stereo unspecified)	-5.0%	18.4µM*	i	i	4.4	-2.9
O=[N+]([O-])c1cc(S(=O)(=O)N2CCCCCC2)ccc1F	4.61µM*	nt	?	i	1.4	-4.5
Cc1ccc(C)c(S(=O)(=O)Nc2ccc(C(=O)N3CC(C)OC(C)C3)cc2)c1 (stereo unspecified)	-3.2%	3.3%	i	i	-0.7	30.3
Oc1ccccc1-c1nc2c3ccccc3c3ccccc3c2[nH]1	18.4µM*	?	i	i	-10.0	35.0
COc1ccccc1N1CCN(C(=O)c2sc3ncnc(N4CCN(c5ccccn5)CC4)c3c2C)CC1	18.4µM*	5.1%	?	23.1µM*	0.7	-16.6
COc1ccc(-c2cccc(NS(=O)(=O)c3ccc([N+](=O)[O-])cc3)c2)nn1	13.1%	-6.7%	i	13µM*	2.2	-48.8
SMILES	MCF10A rerep	SW480 rereplic	KB-3-1 tox	KB-V1 MDR tox	hERG WT inh	KCNH2 3.1 inh
COc1ccc(CNC(=O)Cn2cnc3c(NCc4ccccc4)ncnc32)cc1	?	13µM*	10.3µM*	i	-10.3	-2.8
CCN1CCN(C(=O)Cn2ncc3c4ccccc4n(Cc4ccccc4F)c3c2=O)CC1	nt	nt	i	i	nt	nt
COC(=O)c1ccc(C(=O)NC(=S)Nc2nc3c(s2)CC(C)CC3)cc1 (stereo unspecified)	-5.9%	2.9%	16.4µM*	?	7.4	7.2
Cc1c(Cl)ccc(S(=O)(=O)NCCCn2ccnc2)c1Cl	?	?	i	i	-6.5	-4.8
O=C1c2ccccc2C(=O)N1CCSC(=S)N1CCOCC1	-0.2%	-2.3%	i	i	-10.6	14.8
COc1ccc(CCNC(=O)C2CCN(C(=O)c3ccccc3C)CC2)cc1	8.0%	12.6%	i	i	0.6	2.9
COc1ccc(-n2c(=O)c3c4c(sc3n(CC(=O)NC3CCCC3)c2=O)CCCC4)c(OC)c1	-1.2%	-14.8%	i	i	-7.7	16.8
CCC(=O)Nc1nc2ccc(NC(C)=O)cc2s1	1.3%	-4.8%	i	i	-0.4	0.4
CCCCS(=O)(=O)/C=C\C1C2C=CC(C2)C1S(=O)(=O)CCCC (stereo unspecified)	11.3%	6.1%	i	i	-0.9	3.0
CCNC(=O)C(=O)NCC(c1cccs1)S(=O)(=O)c1ccc(C)cc1 (stereo unspecified)	-9.6%	0.4%	i	i	-22.3	5.6
CCOc1ccc(Cn2c(=O)sc3ccccc32)cc1OC	?	-6.4%	?	11.6µM*	-9.0	4.2
O=C(NC1CCCC1)c1nc(-c2c(F)cccc2F)oc1-c1ccccc1	nt	nt	i	?	nt	nt
CCN(CC(=O)Nc1ccc(NC(C)=O)cc1)C(=O)C1(c2ccccc2)CC1	-2.0%	-5.4%	i	i	1.5	20.5
CC1=CC(=NOC(=O)/C=C/c2ccccc2)C=C(C)C1=O	?	?	?	i	-3.9	nt
COc1ccc(CCNC(=O)Cn2nc(C)n3c(cc4cc(F)ccc43)c2=O)cc1OC	nt	nt	i	i	nt	nt
Oc1ccc2ccccc2c1C=NNc1ccccn1	?	7.31µM*	?	0.517µM*	-31.6	-0.7
